Data from PubChem BioAssay AID588727 (Southern Research Specialized Biocontainment Screening …, 2011).
Among all 350,000 compounds or so, about 450 (0.13%) were called active. The rule behind the calls is not given here. Not all results are given here. Entries with a potency or affinity are not part of this list. Where a SMILES comes first, the peptide text is derived from it. The star is where a group is joined. CH2Cl = ClC*

Assay: inhibitors of VEEV TC-83 cytopathic effect, confirmation, Vero cells (AID 588727)
Conditions: VEEV TC-83 cytopathic effect inhibition, at 20 µM
[1] = stronger effect = higher value unless noted
[2] = measured here: 10K pilot screen inhibition, stronger effect = higher value

CCOC(=O)N1CCN(C(=O)CCNS(=O)(=O)c2ccccc2)CC1
inhibition [1]: 1.37% (inactive)

CCOC(=O)c1[nH]c(COC(=O)c2ccccc2NC(=O)c2ccco2)c(C(=O)OCC)c1C
inhibition (stronger effect = higher value): 1.08% (inactive)
inhibition [2]: 3.34%

CCCCN(C(=O)CSc1nc(CCC)cc(=O)[nH]1)c1c(N)n(Cc2ccccc2)c(=O)[nH]c1=O
inhibition [1]: 0.91% (inactive)

O=c1oc(C2(O)CCCCC2)cc2ccc(Br)cc12
inhibition (stronger effect = higher value): 0.16% (inactive)
inhibition [2]: 1.56%

O=c1oc(C2(O)CCCCC2)cc2ccccc12
inhibition [1]: 0.11% (inactive)

COc1ccc(OC)c(NC(=O)c2ccc3c(c2)OCO3)c1
inhibition [1]: inactive

CCCc1nc2c(s1)CCc1onc(-c3cccc([N+](=O)[O-])c3)c1-2
inhibition [1]: 0.11% (inactive)

CN1CCN(c2ccc(NC(=O)c3ccc(-c4ccc(Br)cc4)o3)cc2)CC1
inhibition [1]: 9.39% (inactive)

CN1CCN(c2ccc(NC(=O)c3ccc(-c4ccc(Cl)cc4)o3)cc2)CC1
inhibition [1]: 10.7% (inactive)

O=C(CN(C(=O)c1csnn1)c1cccc(C(F)(F)F)c1)NCCc1ccccc1
inhibition [1]: inactive

O=[N+]([O-])c1ccc(-[n+]2c(-c3ccccc3)cc(-c3ccccc3)cc2-c2ccccc2)cc1
inhibition [1]: 2.23% (inactive)

O=[N+]([O-])c1cccc(C2=NC(c3ccccc3)CO2)c1 (stereo not drawn)
inhibition [1]: 0.23% (inactive)

O=C1CCC(C(=O)N2CCN(c3ccc(F)cc3)CC2)CN1CC1CCCCC1 (stereo not drawn)
inhibition [1]: 0.83% (inactive)

Cc1onc(-c2ccccc2)c1C(=O)NC(=S)NNC(=O)c1ccc(O)cc1O
inhibition [1]: 12.2% (inactive)

Cc1onc(-c2ccccc2)c1C(=O)NNC(=S)NC(=O)c1ccc(Br)cc1
inhibition [1]: 3.29% (inactive)

Nc1nnnn1/N=C/C(Br)=C/c1ccccc1
inhibition [1]: 12.1% (inactive)

BrC(=C\c1ccccc1)/C=N/n1cnnc1
inhibition [1]: 5.75% (inactive)

Cc1ccc(-c2cc(C(F)F)n3ncc(C(=O)N4CCN(c5ccccn5)CC4)c3n2)cc1
inhibition [1]: 8.27% (inactive)

O=C(NCc1ccccc1)c1ncn[nH]1
inhibition [1]: inactive

O=C(Nc1ccccc1Cl)C1CCCN(S(=O)(=O)c2ccc(-n3cnnn3)cc2)C1 (stereo not drawn)
inhibition [1]: 0.96% (inactive)

COc1cccc(-c2ccc(NC(=O)C3CCCN(Cc4cnn(C)c4C)C3)cc2)c1 (stereo not drawn)
inhibition [1]: 23.7% (inactive)

COc1cccc(-c2ccc(NC(=O)C3CCCN(Cc4cnn(C(C)C)c4)C3)cc2)c1 (stereo not drawn)
inhibition [1]: 21.3% (inactive)

COc1cccc(-c2ccc(NC(=O)C3CCCN(Cc4cnc(C)s4)C3)cc2)c1 (stereo not drawn)
inhibition [1]: 2.02% (inactive)

Cn1cc(CN2CCC(C(=O)Nc3cccc(-c4cccc(F)c4)c3)CC2)cn1
inhibition [1]: 5.64% (inactive)

Cc1ncc(CN2CCCC(C(=O)Nc3ccc(-c4cccc(F)c4)cc3)C2)cn1 (stereo not drawn)
inhibition [1]: 5.3% (inactive)

Cc1ncc(CN2CCCC(C(=O)Nc3ccc(-c4ccco4)cc3)C2)n1C (stereo not drawn)
inhibition [1]: 5.05% (inactive)

COC(=O)C(O)(c1ccc(N(C)C(=O)c2ccc(Cl)c(Cl)c2)cc1)C(F)(F)F (stereo not drawn)
inhibition [1]: 0.88% (inactive)

CCOC(=O)c1c(S(=O)(=O)N2c3ccccc3CC2C)c(C)n(C)c1C (stereo not drawn)
inhibition [1]: inactive

Cc1c(NC(=O)c2ccc(Br)s2)c(=O)n(-c2ccccc2)n1C
inhibition [1]: 0.26% (inactive)

CC(=O)NC(CC(C)C)C(=O)NC(Cc1ccccc1)C(=O)CCl (stereo not drawn) (Ac-Leu-Phe-CH2Cl; configuration not given here)
inhibition [1]: 6.56% (inactive)

O=C(N[C@@H](Cc1ccccc1)C(=O)CCl)OCc1ccccc1
inhibition [1]: 8.46% (inactive)

Cc1nc(-c2ccc(Cl)cc2)sc1C1(C)CC(c2cccc(F)c2)=NO1 (stereo not drawn)
inhibition [1]: 2.59% (inactive)

C[C@]12CCC(O)CC1CCC1C2CC[C@]2(C)C(c3cc(C(F)(F)F)n[nH]3)CCC12 (stereo partly drawn)
inhibition [1]: inactive

CN(C)CCNC(=O)c1ccccc1-c1cc2ccccc2c(=O)o1
inhibition [1]: 0.53% (inactive)

COc1ccc(C(=O)Nc2cc3c(cc2OC)CCCC3)cc1Br
inhibition [1]: 1.28% (inactive)

COc1cc2c(cc1NC(=O)c1cccc(F)c1)CCCC2
inhibition [1]: 0.61% (inactive)

CCOc1ccc(NC(=O)CN(C)C(=O)CCc2nc3ccccc3c(=O)[nH]2)cc1OCC
inhibition [1]: inactive

CC1(C)Cc2cccc(OCC(=O)Nc3nccs3)c2O1
inhibition [1]: 7.27% (inactive)

CC1(C)Cc2cccc(OCC(=O)Nc3cccnc3)c2O1
inhibition [1]: 7.7% (inactive)

CCCC(=O)C1C(=O)CC(CC(C)SCC)CC1=O (stereo not drawn)
inhibition [1]: 0.43% (inactive)

O=C1/C(=C/c2cccnc2)Oc2cc(OS(=O)(=O)c3ccc(F)cc3)ccc21
inhibition [1]: 0.87% (inactive)

CC(=O)c1c(C)[nH]c(C(=O)NC2CCSc3ccccc32)c1C (stereo not drawn)
inhibition [1]: 4.81% (inactive)

CCc1c(C(=O)NC2CCCCC2)[nH]c(C)c1C(C)=O
inhibition [1]: inactive

COc1ccc(N2C(=O)CC(N3CCN(c4ccc(Cl)cc4)CC3)C2=O)cc1 (stereo not drawn)
inhibition [1]: 0.34% (inactive)

Cc1cc2occ(CC(=O)Nc3nnc(C4CC4)s3)c2cc1C
inhibition [1]: 0.7% (inactive)

CCC(CC)c1nnc(NC(=O)Cc2c[nH]c3ccccc23)s1
inhibition [1]: 3.52% (inactive)

O=C(Cc1coc2ccc3ccccc3c12)Nc1nccs1
inhibition [1]: 2.66% (inactive)

CCc1nnc(NC(=O)Cc2c[nH]c3ccccc23)s1
inhibition [1]: 0.4% (inactive)

CC(=O)c1cccc(N=Cc2c(O)c3ccccc3oc2=O)c1
inhibition [1]: 8.95% (inactive)

Cc1[nH]c2ccccc2c1C(C[N+](=O)[O-])c1ccco1 (stereo not drawn)
inhibition [1]: 1.43% (inactive)

COc1cc(S(=O)(=O)N2CCN(C)CC2)c(OC)cc1Cl
inhibition [1]: inactive

O=C(CNCCO)NC12CC3CC(CC(C3)C1)C2
inhibition [1]: 2.6% (inactive)

COCCC(=O)NC12CC3CC(CC(C3)C1)C2
inhibition [1]: inactive

Oc1ccc(N=Nc2n[nH]c(-c3ccc(Cl)cc3)n2)cc1
inhibition [1]: 1.16% (inactive)

Oc1ccc(Cl)cc1N=Nc1ccccc1
inhibition [1]: inactive

COc1ccccc1-c1n[nH]c(=S)o1
inhibition [1]: 0.85% (inactive)

CC(=O)Nc1ccc(S(=O)(=O)N2CCCc3ccccc32)cc1
inhibition [1]: inactive

COC(=O)Nc1ccc(S(=O)(=O)N2CCCc3ccccc32)cc1
inhibition [1]: inactive

O=C(O)c1ccc(Sc2ccccn2)c([N+](=O)[O-])c1
inhibition [1]: 0.39% (inactive)

N/C(CS(=O)(=O)c1ccccc1)=N\OC(=O)c1ccc(F)cc1
inhibition [1]: 1.85% (inactive)

c1ccc(Oc2nc(NCc3ccco3)nc(NCc3ccco3)n2)cc1
inhibition [1]: 4.2% (inactive)
